# An excerpt weighted towards active compounds, which were near 3.8% of everything screened.
# Yeast superoxide: caloric restriction mimetics inhibiting age-related superoxide in yeast. S. cerevisiae aged cells, superoxide DHE fluorescence; active compounds read low. superoxide response (% of plate mean), % at 10 µM. 0.18% of 330,000 active. AID 2690;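 active = superoxide response under a set limit, about three screen SD below normal, cut at about 65% in these data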;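 also: yeast aged for seven days with compound at 30 °C before DHE staining; 100% = average MFI of all compound-treated wells on the plate with controls excluded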
# tim23-1 inh: inhibits growth of tim23-1 mutant yeast. inhibition, % at 20 µM. 1.3% of 330,000 active. AID 463212. S. cerevisiae tim23-1 growth, BacTiter-Glo luminescence, 24 h;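 active = growth inhibition of the mutant yeast at or above 50%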;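 also: temperature-sensitive mutant grown at 25 °C; plate controls were DMSO-treated mutant yeast for no effect and medium wells lacking yeast for full effect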
# NALP3 yeast inh: inhibitors of NALP3 inflammasome in yeast. Yeast reconstituted NLRP3/ASC/caspase-1, beta-gal luminescence, 24 h. inhibition, % at 10 µM. 0.39% of 330,000 active. AID 2825;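 active = inhibition of 50% or more; inactive = inhibition below 50%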;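 also: plate controls were induced DMSO wells for no effect and uninduced yeast grown without galactose for full effect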
# TIM10 inh: inhibits growth of TIM10 yeast strain. AID 463195. 1.4% of 330,000 active. S. cerevisiae TIM10 strain growth, BacTiter-Glo luminescence, 24 h. inhibition, % at 10 µM;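 active = inhibition of 40% or more at the single tested concentration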;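 also: wild-type TIM10 isogenic control strain grown at permissive 25 °C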
# tim10-1 inh: tim10-1 yeast growth inhibition | inhibition, % at 20 µM | S. cerevisiae tim10-1 ts strain growth, BacTiter-Glo, 24 h | 2.2% of 330,000 active;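 active = inhibition of at least 40%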;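 also: mutant grown at 25 °C; 0% = DMSO wells with yeast and 100% = wells holding no yeast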
# tim10-1 confirm: confirmation of tim10-1 mutant yeast growth inhibitors | S. cerevisiae tim10-1 ts strain growth, BacTiter-Glo, 24 h | inhibition, % at 20 µM | AID 463213 | shares compounds with tim10-1 inh | 56% of 7,400 active;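 active = inhibition of yeast growth at or above a set limit in either of two repeat tests at 20 µM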;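 also: tim10-1 mutant grown at permissive 25 °C to find synthetic lethal compounds; 0% = DMSO yeast wells and 100% = medium wells without yeast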
# Starred values were filed as active, the others as inactive; / = no result given.
SMILES,Yeast superoxide,tim23-1 inh,NALP3 yeast inh,TIM10 inh,tim10-1 inh,tim10-1 confirm
C=CCN1C(=O)/C(=C2\SC(N3CCOCC3)=NC2=O)c2cc(Br)ccc21,100,41,23,29,51*,8
Cc1cc(OCC(=O)Nc2sc3c(c2C#N)CC(C)(C)NC3(C)C)c(C(C)C)cc1Cl,105,25,26,18,47*,24
Cc1ccc2c(N)c(C(=O)N(c3ccccc3)c3ccccc3)sc2n1,94,13,-2,26,44*,24
CCOC(=O)C1CCN(S(=O)(=O)c2ccc3[nH]c4c(c3c2)CCCC4)CC1,97,43,13,21,35,/
c1ccc(CNc2ncnc3c2cnn3Cc2ccccc2)cc1,94,8,23,-2,-11,/
Cc1cccc(/C=N/NC(=O)c2ccc(NC(=O)c3ccc(Cl)cc3)cc2)n1,100,19,19,7,96*,-8
COc1ccccc1-c1nc(C#N)c(N2CCc3ccccc3C2)o1,102,40,20,34,40*,32*
CCOc1ccc2nc(SC3CC(=O)N(c4ccc(OC)cc4OC)C3=O)sc2c1 (configuration not stated),82,34,20,36,44*,43*
O=C(Nc1cccc(C(F)(F)F)c1)N1CCN(C(=O)Nc2cccc(C(F)(F)F)c2)CC1,104,-4,-1,7,-3,/
Cc1ccc(/C=c2\sc3nc(-c4ccco4)nn3c2=O)o1,104,16,31,7,25,/
Cc1cc(C)n(C(=O)c2ccc([N+](=O)[O-])cc2[N+](=O)[O-])n1,95,49,3,12,41*,30
Cc1ccc(C(=O)N2CCN(c3ccc(C(F)(F)F)cn3)CC2)c(C)c1,123,49,9,20,44*,30
Cc1cc(C)n2nc(C(=O)N/N=C/c3ccco3)nc2n1,93,22,3,-4,-5,/
COc1ccc(CN(C)C(=O)/C=C/c2ccc(S(=O)(=O)N3CCCCCC3)cc2)cc1,161,34,9,21,9,/
COc1ccc(Oc2coc3cc(OC(=O)c4cccs4)ccc3c2=O)cc1,113,-4,-11,16,15,/
CN(/N=C/c1ccc([N+](=O)[O-])o1)c1ccccc1,120,37,36,34,52*,41*
C=CCn1c(SCc2ccc(C#N)cc2)nnc1-c1cccc(Cl)c1,100,41,14,23,46*,23
COc1ccc(C(=O)N/C(=C\c2cn(C)c3ccccc23)C(=O)NCCCN2CCOCC2)cc1,100,6,5,-2,-1,/
COc1cc2c(cc1OC)CN(c1ccc([N+](=O)[O-])cc1C#N)CC2,106,23,5,7,3,/
CCc1c(C)[nH]c2ccc(OC)cc2c1=S,/,24,15,16,46*,36*
COc1ccc2c(c1)CCc1c(C(=O)N3CCCc4ccccc43)noc1-2,112,42,28,34,45*,34*
CC(=O)N/C(=N/c1nc(C)cc(C)n1)Nc1cccc(C)c1C,94,37,13,17,13,/
O=C(N/N=C\c1ccccn1)C1c2ccccc2Oc2ccccc21,96,24,2,5,43*,18
Cc1c(Cl)cccc1NC(=O)c1cccc(OC(F)F)c1,93,46,26,35,47*,48*
Cc1oc2c(Cl)c(Cl)c(O)c(CN(C)C)c2c1C(=O)c1ccc(Cl)cc1,106,45,18,38,49*,53*
SMILES,Yeast superoxide,tim23-1 inh,NALP3 yeast inh,TIM10 inh,tim10-1 inh,tim10-1 confirm
Cc1ccccc1NC(=O)CSc1nc(N)c2c3c(sc2n1)CSC(C)(C)C3,104,39,4,9,43*,33*
Nc1nnc(-c2cccc(F)c2)s1,86,-4,14,1,-8,/
Cc1ccc(/C=N/n2c(C)nc3ccccc3c2=O)o1,95,9,7,-1,-1,/
CCN(CC)CCN(C(=O)c1cc2ccccc2cc1OC)c1nc2ccc(F)cc2s1,101,43,31,25,57*,14
COc1ccc(/C=N/Nc2cn[nH]c(=O)c2Cl)cc1,92,20,-2,32,42*,9
Cc1c(C(=O)NC(C(C)C)C(C)C)cccc1[N+](=O)[O-],85,13,11,-8,10,/
O=C(/C=C/c1cccc([N+](=O)[O-])c1)NCCSCc1ccc(Cl)cc1Cl,114,37,15,30,42*,35*
COc1ccccc1/C=C1\SC(=S)N(CCC(=O)N2CCCCC2CCO)C1=O (configuration not stated),130,34,12,16,42*,9
O=C(Nc1nnc(C2CCCCC2)s1)c1ccco1,117,32,13,24,45*,35*
COc1cn(-c2ccccc2)nc1C(=O)Nc1ccccc1,78,19,26,18,-11,/
CCOC(=O)Cc1csc(NC(=O)c2cccnc2)n1,103,-7,21,-20,9,/
COc1ccc(/C=C/C(=O)NCc2cn(C)nc2C)cc1COc1ccc(Br)cc1,115,23,-5,19,40*,11
COc1cc(/C=N/N(C)S(=O)(=O)c2ccc(C)cc2)cc([N+](=O)[O-])c1O,106,25,-37,16,26,/
CCOC(=O)C[C@H]1c2ccc(C(F)(F)F)cc2S(=O)(=O)N1C(C)C,104,22,3,-5,19,/
CCOc1cc(/C=N/NC(=O)CN2CCOCC2)ccc1OCc1ccc(Cl)cc1,123,16,25,18,42*,10
C/C(=N\NC(=S)NCc1ccccc1)c1ccc(C(C)(C)C)cc1,103,38,21,28,42*,24
N#Cc1cccc(N=c2ssnc2Cl)c1,/,35,13,2,24,/
COc1ccc(S(=O)(=O)N2CCOC2CNC(=O)C(=O)NCCCN2CCOCC2)cc1 (configuration not stated),102,0,20,-4,9,/
CSc1sc(C(=O)NC(=O)NCc2ccncc2)c(C)c1-c1ccon1,115,14,9,9,1,/
CC(C)(C)C(=O)NC(=S)Nc1ccc(Cc2ccncc2)cc1,94,38,44,32,44*,30
CC(C)CCNC(=O)NC(=O)COC(=O)/C=C/c1cccc([N+](=O)[O-])c1,92,18,16,25,42*,18
COC(=O)c1cc(S(=O)(=O)N2CCN(c3cccc(C)c3C)CC2)c[nH]1,124,26,-9,31,51*,30*
CCn1nc(C)c(C(=O)Nc2cc(Oc3cc(C)cc(C)c3)cc([N+](=O)[O-])c2)c1C,96,42,-16,35,43*,39*
